Only some compounds are listed: those with a hit (about 14% of all), similar ones and a draw of the others.
Giardia FBPA inh – qHTS Assay for Inhibitors of Fructose-1,6-bisphosphate Aldolase from Giardia Lamblia; Potency, µM (highest dose often 59.6 µM), usual class: inhibitors; 290,000 compounds, 0.71% hits; purified Giardia FBPA; A8B2U2; also: nearly all actives have a fitted effect of over 55% in size
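Giardia FBPA (40 nM reagent) was preincubated 10 min at RT with compound (up to 57.5 uM final), then substrate plus GAPDH/TPI/NAD/arsenate coupling system with diaphorase/resazurin was added; resorufin fluorescence (525/598 nm) was read after 20 min.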
LmPK inhibitor – qHTS Assay for Inhibitors of Leishmania Mexicana Pyruvate Kinase (LmPK); AID 1721, 2009; Potency, µM (doses to about 57.5 µM), most hits filed as inhibitors; 290,000 compounds, 0.37% hits; purified LmPK, Kinase-Glo ATP luminescence, 1 h
Target sequence (Q27686 whole entry, looked up): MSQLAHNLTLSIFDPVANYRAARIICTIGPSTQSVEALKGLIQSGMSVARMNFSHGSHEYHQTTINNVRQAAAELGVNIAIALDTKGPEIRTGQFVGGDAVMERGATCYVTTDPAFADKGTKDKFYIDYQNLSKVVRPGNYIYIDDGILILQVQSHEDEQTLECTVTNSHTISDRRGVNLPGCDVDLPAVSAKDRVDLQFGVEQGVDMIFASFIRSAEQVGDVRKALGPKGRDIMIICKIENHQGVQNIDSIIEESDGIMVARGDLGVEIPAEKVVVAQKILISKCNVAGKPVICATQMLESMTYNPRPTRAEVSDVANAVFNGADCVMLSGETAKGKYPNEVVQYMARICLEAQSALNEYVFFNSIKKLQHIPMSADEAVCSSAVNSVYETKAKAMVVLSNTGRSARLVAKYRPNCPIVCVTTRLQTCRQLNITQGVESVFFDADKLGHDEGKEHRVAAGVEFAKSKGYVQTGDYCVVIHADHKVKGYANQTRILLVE
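Purified LmPK (0.1 nM) converted ADP (0.1 mM) to ATP with PEP (0.5 mM) in imidazole buffer pH 7.2 with KCl and MgCl2, 1 h at room temperature. ATP was read by Kinase-Glo luminescence; data normalized to uninhibited and no-enzyme controls.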
NS1 function inh – qHTS Assay for Inhibitors of Influenza NS1 Protein Function | Potency, µM (doses to about 46.1 µM) | 270,000 compounds, 0.4% hits; calls by dose curve; also: actives are rising curves; nearly all actives have a fitted effect of over 50% in size
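Read-out: OD600 growth recovery of NS1-expressing budding yeast. Cells grown overnight at 30C in -URA glucose medium, washed, resuspended and diluted 1:100 in 2% galactose assay medium, pH 6.0. Same strain lacking NS1 served as positive control.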
Shiga inhibitor – A qHTS for Small Molecule Inhibitors of Shiga Toxin. Vero cells, Shiga toxin protein synthesis inhibition reporter. AID 2315, 2010. 290,000 compounds, 9.2% hits. inhibition, % at 38.7 µM; in the data active = inhibition mostly above about 28%, no sharp cut-off; inactive = mostly below about 43%
Cycloheximide cs – Cycloheximide Counterscreen for Small Molecule Inhibitors of Shiga Toxin; cell reporter, cycloheximide protein synthesis inhibition counterscreen; max response, %; 300,000 compounds, 12% hits; AID 2314, 2010; in the data active = max response mostly above about 13%, no sharp cut-off; inactive = mostly below about 14%; also: read at 38.3 µM for the half of the compounds with a filed dose
Of the large screens only hits and unclear results are named; the others gave an inactive call. Unless noted, calls follow the shape of the dose curve; as a rule, active = well fitted curve in the direction sought with a large enough effect; inconclusive = small, poorly fitted or top-dose-only effect, or another doubt; inactive = no such curve, though single readings can be large; an effect the other way counts as inactive or inconclusive.

Cc1cc(C)nc(NS(=O)(=O)c2ccc(N=NN(C)C)cc2)n1	none
C[C@@H](NC(=O)C1(c2ccccc2)CCN(C(=O)OC(C)(C)C)CC1)C(=O)N[C@@H](C(=O)O)c1ccccc1	none
COc1ccc(CC(=O)Nc2cc(C)on2)cc1	none
Cc1ccn2cc(-c3ccc(S(=O)(=O)N4CCOCC4)cc3)nc2c1	NS1 function inh inconclusive, Cycloheximide cs 48
CC(=O)Nc1ccc(NC(=O)C(C)OC(=O)CCCOc2ccc(Cl)c(C)c2)cc1 (centres undefined)	none (no result: Giardia FBPA inh)
COCCCN1C(=O)c2ccc(C(=O)NCc3ccco3)cc2C1=O	Cycloheximide cs 29
Cc1ccc(N(C(=O)c2csnn2)C(C(=O)NC2CCCCC2)c2ccccn2)cc1C (centres undefined)	none
O=CN[C@@H](Cc1cnc[nH]1)C(=O)O	none (no result: Giardia FBPA inh, LmPK inhibitor, Shiga inhibitor, Cycloheximide cs)
COCC(C)NC(=O)c1cc2c(ccc3ccccc32)oc1=O (centres undefined)	Shiga inhibitor 21.8, Cycloheximide cs 24.1
Cc1ccc(NC(=O)/C=C/c2ccc([N+](=O)[O-])s2)c(C)c1	Shiga inhibitor active, Cycloheximide cs 22.2
CCNC(=S)Nc1sc2c(c1C#N)CCC(C)C2 (centres undefined)	none
COc1ccc(CC(=O)c2ccc(O)cc2O)cc1	Shiga inhibitor 59.0, Cycloheximide cs 49.4
Cc1cc(C(=O)COC(=O)/C=C/c2cccc(F)c2)c(C)n1C	Shiga inhibitor 77, Cycloheximide cs 29 (no result: NS1 function inh)
CCn1c(/C=C/c2ccccc2F)nc2ccccc2c1=O	Cycloheximide cs 17.7
c1ccc(-c2csc(NNC3=NCCCCC3)n2)cc1	Giardia FBPA inh inconclusive, Cycloheximide cs 39
Cc1cc(NC(=O)c2ccc([N+](=O)[O-])cc2)n(C)n1	none
CCCCOc1ccc(N=Nc2ccc(N)nc2N)cn1	Cycloheximide cs 18
COc1ccccc1C(=O)NC(=S)Nc1ccc(Cc2ccncc2)cc1	Giardia FBPA inh inconclusive, Shiga inhibitor 42, Cycloheximide cs 20
COc1ccc(C)cc1S(=O)(=O)N1CC(C)OC(C)C1 (centres undefined)	Cycloheximide cs 37.9
CCCOC(=O)c1ccc(NC(=O)C2CCCO2)cc1 (centres undefined)	Shiga inhibitor 66, Cycloheximide cs 39
CC(=O)c1ccc(S(=O)(=O)N(C)CC(=O)NCC2CCCCC2)cc1	Shiga inhibitor 53
CCOC(=O)CNC(=O)COc1coc(CN2CCN(c3ccccc3F)CC2)cc1=O	none (no result: Giardia FBPA inh)
COc1cc(/C=N/Nc2nc(Nc3ccc(C)cc3)nc(-n3nc(C)cc3C)n2)cc(OC)c1OC	Shiga inhibitor 109
CC(=O)OCC1OC(C#Cc2ccc(Br)cc2)C=CC1OC(C)=O (centres undefined)	none (no result: LmPK inhibitor, NS1 function inh, Shiga inhibitor, Cycloheximide cs)
CO[C@H]1COC(=O)[C@@H](CCSC)NC(=O)C/C=C\[C@@H](C)COC(=O)[C@@H](OCc2ccccc2)/C=C\[C@@H]1C	none (no result: LmPK inhibitor, NS1 function inh, Shiga inhibitor, Cycloheximide cs)
CC(C)[C@H](N=Cc1ccccc1O)C(=O)O	none (no result: Giardia FBPA inh, LmPK inhibitor, Shiga inhibitor, Cycloheximide cs)
COC(=O)C1=C[C@@H](C(=O)OC)[C@@H]2C3=C(C(=O)[C@]2(C)NC(=O)c2ccccc2)[C@H](C)[C@@H]2C(=O)NC(=O)[C@@H]2[C@@H]3C1	none (no result: LmPK inhibitor, NS1 function inh)
O=C(Nc1ccccc1C(=O)O)c1cc(S(=O)(=O)N2CCOCC2)c(Br)s1	none
O=C(c1cccc([N+](=O)[O-])c1)N1CCN(c2n[nH]c(=O)[nH]c2=O)CC1	none
Cc1ccc(CNC2=NCCS2)cc1	Cycloheximide cs 17
Cc1noc(C(=O)Nc2ccc(C#N)cc2)c1Cl	none
Cc1ccoc1C(=O)Nc1cccc2ccccc12	Cycloheximide cs 30.8
O=C(Nc1ccc(F)cc1)N1CCOCC1	none
O=C(O)c1ccc(S(=O)(=O)N[C@H](Cc2ccc(C(F)(F)F)cc2)C(=O)O)cc1	none (no result: LmPK inhibitor, NS1 function inh)
Cc1cc(NS(=O)(=O)c2ccc(NC(=O)/C=C/c3ccccc3)cc2)no1	none
COc1ccc(C(=O)Nc2nc3ccccc3s2)cc1OC	none
O=c1[nH]c2ccccc2c2nc3ccccn3c12	Shiga inhibitor 50.6, Cycloheximide cs 39.7
CCOC(=O)C1CCN(C(=O)Cn2nc(C)n3nc(-c4ccc(CC)cc4)cc3c2=O)CC1	none
O=C1OC(CO)C(O)C(O)C1O (centres undefined)	none (no result: LmPK inhibitor, NS1 function inh, Shiga inhibitor, Cycloheximide cs)
CSCCC(N)C(=O)NC(CC(C)C)C(=O)NC(Cc1ccccc1)C(=O)O (centres undefined)	none (no result: LmPK inhibitor, NS1 function inh, Shiga inhibitor, Cycloheximide cs)
CCOC(=O)c1sc(NC(=O)C2CCC2)cc1C	Shiga inhibitor 115.5, Cycloheximide cs 27.7 (no result: NS1 function inh)
CC(=O)Nc1ccc(S(=O)(=O)N2CCN(S(=O)(=O)c3ccc(F)c(F)c3F)CC2)cc1	none
CCOc1ccccc1C(=O)Nc1ccc(NC(=O)c2ccccc2)cc1	NS1 function inh inconclusive (no result: Shiga inhibitor)
c1ccc(NC2=Nc3ccccc3CC2)cc1	Shiga inhibitor 44.5, Cycloheximide cs 36.8
NC(=O)c1cc[n+](Cc2ccccc2Cl)cc1	none (no result: Shiga inhibitor)
CC(Cc1cccs1)NC(=S)Nc1ccc(F)cc1 (centres undefined)	Shiga inhibitor 51, Cycloheximide cs 10
O=C(O)C1=CC(O)[C@@H](O)C(O)C1 (some centres undefined)	none (no result: LmPK inhibitor, NS1 function inh, Shiga inhibitor, Cycloheximide cs)
COc1ccc(C(=O)N2CCN(C3CCCCC3)CC2)cc1OC	Giardia FBPA inh inconclusive
S=C(c1ccc(N2CCCC2)cc1)N1CCCCC1	Shiga inhibitor 112, Cycloheximide cs 52
COc1ccc(C(C)C)cc1S(=O)(=O)N1CC(C)OC(C)C1 (centres undefined)	none
S=c1nc(-c2ccccc2)oc2c1CCCC2	Shiga inhibitor 95, Cycloheximide cs 60 (no result: Giardia FBPA inh)
Cc1ccc(OCc2nnc(SCC(=O)c3cccs3)n2-c2ccccc2)cc1C	Shiga inhibitor 73, Cycloheximide cs 31
CC(C)CC(=O)Nc1ccc2c(c1)oc1ccccc12	Shiga inhibitor 167, Cycloheximide cs 45
Cc1ccc(NC(=O)C2COc3ccccc3O2)cc1C (centres undefined)	Cycloheximide cs 26 (no result: Shiga inhibitor)
CCCCS(=O)(=O)N1C2=NC(C(=O)OC)=C(C(=O)OC)[C@@H]3N(C)c4ccccc4[C@]23C[C@H]1C(=O)OC	none (no result: NS1 function inh, Shiga inhibitor, Cycloheximide cs)
Cc1ccc2c(CN3CCC(C)CC3)cc(=O)oc2c1C	Shiga inhibitor 123, Cycloheximide cs 55
c1ccc(CCNc2ccccc2)cc1	Cycloheximide cs 20.7
O=[N+]([O-])c1ccc(/C=N/N/C(=N/c2ccccn2)c2ccccn2)cc1	Cycloheximide cs 39.7
Cn1ccsc1=NC(=O)c1ccccc1F	none (no result: NS1 function inh)
CCc1ccc(CN(C)C(=O)CC2C(=O)NCCN2Cc2ccoc2)cc1 (centres undefined)	none
CCCc1cc(=O)oc2cc(C)cc(OCC(=O)Nc3ccc(CN4CCOCC4)cc3)c12	none (no result: Giardia FBPA inh)
Cc1cc(N)n2ncc(-c3ccc(F)cc3)c2n1	Shiga inhibitor 67.6, Cycloheximide cs 50.4
CCCC(=O)NC(=S)Nc1ccc(Cl)cn1	Cycloheximide cs 30.0
CN(C)CCCSc1nc2ccccc2s1	Shiga inhibitor 68, Cycloheximide cs 23 (no result: NS1 function inh)
CCCc1ccc(OCc2ccc(C(=O)N3CCCC3)o2)cc1	Shiga inhibitor 149, Cycloheximide cs 22
